According to the supplement of paper PMC6555819:

Experiments:
Experiment in all cases: PBM binding z-score (relative to random genomic background probes); higher = stronger binding; sequences stand for … in GC…GCGATTGACAGCGTAGAATGAAGG
[1] = tested on: PPARg:RXRa DBDmut IVT, anti-RXR (DBD mutation: RXRa K156A/R161A, NR concentration 270 nM, RXRa partner concentration 90 nM)
Method in brief: (§1)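 Scanned fluorescence from custom Agilent 4×180K protein-binding microarrays was regression-normalized. Binding z-scores use random background probes as reference. Ligand-free nuclear receptor dimers were incubated on the arrays for 1 h and detected with antibodies against each partner (one per run).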

[2] = tested on: PPARg:RXRa IVT, anti-PPARg (NR concentration 270 nM, RXRa partner concentration 90 nM)
Method in brief: as §1

[3] = tested on: PPARg DBDmut:RXRa IVT, anti-PPARg (DBD mutation: PPARg1 K132A/R137A, NR concentration 270 nM, RXRa partner concentration 90 nM)
Method in brief: as §1

[4] = tested on: PPARg DBDmut IVT, anti-PPARg (DBD mutation: PPARg1 K132A/R137A, NR concentration 270 nM)
Method in brief: as §1

[5] = tested on: PPARg homodimer (NR concentration 180 nM)
Method in brief: as §1

[6] = tested on: PXR:RXRa (NR concentration 270 nM, RXRa partner concentration 90 nM)
Method in brief: as §1

[7] = tested on: PXR homodimer (NR concentration 270 nM)
Method in brief: as §1

[8] = tested on: RARa:RXR (NR concentration 270 nM, RXRa partner concentration 90 nM)
Method in brief: as §1

[9] = tested on: RARa homodimer (NR concentration 270 nM)
Method in brief: as §1

[10] = tested on: RARb:RXRa (NR concentration 270 nM, RXRa partner concentration 90 nM)
Method in brief: as §1

[11] = tested on: RARb homodimer (NR concentration 270 nM)
Method in brief: as §1

[12] = tested on: RARg:RXRa (NR concentration 270 nM, RXRa partner concentration 90 nM)
Method in brief: as §1

[13] = tested on: RARg homodimer (NR concentration 270 nM)
Method in brief: as §1

[14] = tested on: RXRa DBDmut IVT, anti-RXR (DBD mutation: RXRa K156A/R161A, NR concentration 90 nM)
Method in brief: as §1

[15] = tested on: RXRa homodimer (NR concentration 180 nM)
Method in brief: as §1

[16] = tested on: THRa:RXRa (NR concentration 90 nM, RXRa partner concentration 90 nM)
Method in brief: as §1

[17] = tested on: THRa homodimer (NR concentration 90 nM)
Method in brief: as §1

[18] = tested on: VDR homodimer (NR concentration 270 nM)
Method in brief: as §1

Row | Sequence | PBM binding z-score [1] | PBM binding z-score [2] | PBM binding z-score [3] | PBM binding z-score [4] | PBM binding z-score [5] | PBM binding z-score [6] | PBM binding z-score [7] | PBM binding z-score [8] | PBM binding z-score [9] | PBM binding z-score [10] | PBM binding z-score [11] | PBM binding z-score [12] | PBM binding z-score [13] | PBM binding z-score [14] | PBM binding z-score [15] | PBM binding z-score [16] | PBM binding z-score [17] | PBM binding z-score [18]
1 | CGTCCAAGGTCAGAGAGGTCAGTCAATGCCGAGT | 2.82 | 3.35 | -0.282 | -0.369 | 4.06 | 6.13 | 12.6 | 5.82 | 1.78 | 5.12 | 5.37 | 6.53 | 7.2 | 3.32 | 5.76 | 4.46 | 2.83 | 5.88
2 | TAGCCTAGGTCATGGACCAGTATACCACGCGAAC | 1.67 | 3.14 | 0.484 | 0.282 | 1.64 | 1.69 | -0.467 | 2.85 | -0.128 | 3.77 | 2.8 | 4.03 | 4.21 | 0.316 | 3.56 | 3.18 | 1.13 | 0.57
3 | TCTTTTAGATCAACAGGAGGTTAAGAAAGATCGA | 2.11 | 0.854 | 1.33 | 1.69 | 0.914 | 1.3 | 0.393 | 1.6 | 0.513 | 0.952 | 0.623 | 1.24 | 0.914 | 1.31 | 1.48 | 1.08 | -0.0396 | -0.0983
4 | CATACAGGGTCAGCTAGGCCAGAGTTGGGACGGC | 1.33 | 2.34 | 0.63 | 0.195 | 0.968 | 1.85 | -0.0328 | 2.78 | 0.28 | 4.17 | 3.24 | 4.28 | 4.57 | 1.31 | 4.06 | 3.02 | 0.732 | 1.33
5 | ACAGACGGGTGATGAAGGTAACTCAGGCTATCAT | -0.229 | 0.424 | 0.246 | -0.242 | -0.329 | -0.323 | -0.116 | -0.078 | -0.0586 | -0.204 | -0.00116 | -0.0351 | 0.218 | -0.512 | 0.0942 | 0.536 | 0.269 | -0.203
6 | TAGCCTAGGTCATTCAGGGGCCAGGATAGAAAGC | 1.12 | 2.85 | 0.258 | -0.519 | 1.31 | 2.26 | -0.068 | 3.5 | -0.579 | 3.97 | 3.18 | 6.27 | 4.6 | 1.8 | 2.86 | 3.57 | 0.667 | 1.6
7 | CGAACAAGGTCAAGGACAGTGAATCTCCGCACGC | 4.85 | 4.49 | 1.31 | 0.251 | 2.38 | 3.97 | 0.628 | 4.74 | 0.971 | 5.2 | 4.07 | 6.08 | 6.35 | 3.61 | 6.26 | 4.03 | 2.93 | 2.3
8 | ACTAGTTGGTCAGCTGAGCTCACACACAATTCGG | 0.771 | 0.632 | 0.319 | 0.574 | -0.1 | -0.455 | -0.49 | -0.357 | -0.333 | 0.363 | 0.0845 | -0.0715 | 0.577 | 0.194 | -0.234 | 0.0887 | -0.346 | -0.289
9 | TCTTGTAGATCAAAGGTTAAGATAGCCGAAGCCT | 2.14 | 4.36 | 0.743 | 0.848 | 2.49 | 2.29 | -0.253 | 3.37 | 0.787 | 1.98 | 1.61 | 2.19 | 1.11 | 0.675 | 3.56 | 1.38 | -0.548 | 0.153
10 | CCTTACGGGTCACGAGTTTATAGCACGACGAGCG | 4.46 | 5.06 | 0.736 | 0.94 | 2.53 | 4.8 | 2 | 4.85 | 0.68 | 4.27 | 3.38 | 5.62 | 5.24 | 2.39 | 5.78 | 2.82 | 0.451 | 4.44
11 | AGAATTAGGTTACCAAAGATCAGGGAAACGCTTG | 6.61 | 6.16 | 1.54 | 0.973 | 1.54 | 0.000566 | 0.073 | 0.336 | 1 | 1.25 | 0.444 | 0.812 | 0.884 | 0.172 | 0.88 | 1.12 | 0.308 | -0.053
12 | AGAATGAGGTTATTAAGATCAGGGACTTGCGGTC | 3.54 | 2.69 | 0.364 | 0.0807 | 0.911 | 1.15 | 0.684 | 1.36 | 0.425 | 1.37 | 0.973 | 1.12 | 0.814 | 1.92 | 1.82 | 2.09 | 0.617 | 1.36
13 | ATCTCTAGGTAAGACTCAGTTCCGTGAAGAACGC | 1.81 | 0.672 | -0.309 | 0.647 | 0.0237 | 0.093 | 0.39 | -0.00835 | 0.872 | -0.0314 | 0.119 | -0.049 | -0.0446 | 0.432 | -0.116 | 0.287 | 0.766 | 0.435
14 | CGTCCAAGGTCAATGCTAGGTCTGTGAAAGCATT | 3.09 | 3.37 | 0.249 | 0.0297 | 2.17 | 3.74 | 0.712 | 3.88 | 0.767 | 5 | 3.89 | 5.81 | 6.03 | 3.79 | 4.4 | 3.78 | 2.25 | 2.69
15 | GGAACGAGGGAATTCGAGTTGATAGCATGGCGAT | -0.111 | -0.244 | -0.28 | 0.0147 | -0.611 | -0.165 | -0.439 | -0.36 | -0.411 | -0.688 | -0.928 | -0.376 | -0.201 | -0.589 | -0.105 | 0.1 | -1.07 | -0.525
